Drawing on PubChem BioAssay AID894 (National Center for Advancing Translational Sciences (NCATS), 2007), this text covers activity change, negative = inhibition and Potency for 93 compounds.

Hit rate of the full screen: of about 150,000 compounds, about 6,500 (4.3%) were called active. Inconclusive results (about 12%) are left out. Calls come from the whole dose curve; as a rule, active = well fitted inhibition curve with a large enough effect (not every such curve was filed as active); inconclusive = small, poorly fitted or top-dose-only effect, or another doubt; inactive = no such curve, though single readings can be large or run the other way. What follows is part of a selection rich in actives, with near analogues and random picks from the rest.
% is set by controls: 0 for no effect and ±100 for the full control effect; potency is the fitted concentration of half-maximal effect.

In the experiment the target is 15-hydroxyprostaglandin dehydrogenase [NAD(+)] (Homo sapiens) (UniProt P15428). As to the kind of experiment: qHTS Assay for Inhibitors of HPGD (15-Hydroxyprostaglandin Dehydrogenase). As to conditions: purified HPGD, NADH fluorescence kinetic, PGE2 substrate; activity change, negative = inhibition: hits give low values. An outline of the steps: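 20 nM HPGD preincubated 15 min at room temperature with compound in 50 mM Tris-HCl pH 8, 0.01% Tween 20. Started with 1 mM NAD+ and 30 uM prostaglandin E2; NADH fluorescence (360/450 nm) read 5 times over 30-s intervals, last minus first.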
Chain of 15-hydroxyprostaglandin dehydrogenase [NAD(+)] (Homo sapiens) (P15428 whole entry, looked up): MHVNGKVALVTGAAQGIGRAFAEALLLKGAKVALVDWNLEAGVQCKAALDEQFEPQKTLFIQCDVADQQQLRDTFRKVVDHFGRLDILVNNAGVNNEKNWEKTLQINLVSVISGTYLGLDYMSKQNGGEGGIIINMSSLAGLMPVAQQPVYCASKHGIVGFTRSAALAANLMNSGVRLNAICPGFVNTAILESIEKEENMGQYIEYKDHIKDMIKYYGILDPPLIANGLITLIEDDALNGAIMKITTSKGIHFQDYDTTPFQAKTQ
(qHTS replaces the single test concentration by a dilution series.)
For `COc1ccc(O[C@H]2C=C[C@@H](c3ccccc3)O[C@@H]2CO/N=C/C[C@@H]2C=C[C@H](OC(C)=O)[C@@H](COC(C)=O)O2)cc1`, the activity change, negative = inhibition is -8.59% (inactive).
For the compound `c1ccc(-c2nnc3n2NC(c2ccc4c(c2)OCO4)S3)cc1` (stereo not drawn), the Potency was 14.1 µM (active).
As to `CCn1c(=O)cc(SCC(=O)NCCC2=CCCCC2)c2ccccc21`, the Potency was 7.08 µM (active).
With `CC1(OC(=O)c2ccc(Cl)nc2)C(=O)Cc2cc(-c3ccsc3)ncc2C1=O` (stereo not drawn), the activity change, negative = inhibition is 2.16% (inactive).
For the compound `Cc1cn(C2OC[C@@H](O)[C@@H]2CO)c(=O)[nH]c1=O` (stereo partly drawn), the activity change, negative = inhibition was -7.64% (inactive).
Regarding `O=C(NNC(=S)Nc1ccc(Br)cc1Cl)c1ccco1`, the activity change, negative = inhibition was -15.2% (inactive).
Still for that read-out and setting: to `CCNc1nc(-c2cc3ccccc3o2)cs1` belongs -4.63% (inactive).
As to `CC1CCCN(c2ccc(C(=O)NCCc3ccccc3)cn2)C1` (stereo not drawn), the Potency is 17.8 µM (active).
For `N#CC1=C(N)OC2=C(C(=O)CCC2)C1C1CC=CCC1` (stereo not drawn), the Potency is 20 µM (active).
On to `COc1ccccc1-n1cnc2cc(NS(=O)(=O)c3ccccc3)ccc21`, for which the Potency is 14.1 µM (active).
The same measure, in the same setting: then `Cc1ccccc1-c1ccc(Nc2ccc(C(=O)N3CCOCC3)cc2)nn1`, with 22.4 µM (active).
In the case of `COC(=O)c1cc(C(=O)CSc2nc(C)cc(C)n2)ccc1O`, the Potency was 17.8 µM (active).
On to `CCn1c(=O)cc(SCC(=O)NCc2ccc3c(c2)OCO3)c2ccccc21`, for which the activity change, negative = inhibition was -4.58% (inactive).
In the case of `Cc1sc(NC(=O)C2C3CCC(O3)C2C(=O)O)c(C(=O)OC(C)C)c1-c1ccc(Cl)cc1` (stereo not drawn), the Potency was 35.5 µM (active).
Regarding `CCOC(=O)CN(Cc1ccc(OC)c(OC)c1)S(=O)(=O)c1ccc(OC)cc1`, the activity change, negative = inhibition is 1.91% (inactive).
The same measure, in the same setting: to `O=C(c1cccs1)N1CCN(C(=O)N2CCOCC2)CC1` belongs 2.42% (inactive); to `C=CCC1CCC(=O)N2CCCC12` (stereo not drawn), -1.41% (inactive).
In the case of `CC(=O)NNC1=Nc2ccccc2N(C)C(C)C1` (stereo not drawn), the activity change, negative = inhibition was 0.367% (inactive).
Turning to `CCOC(=O)c1nnn(-c2nc(OC)nc(N(C)C)n2)c1-c1ccccc1`, the activity change, negative = inhibition is -1.76% (inactive).
For the compound `Cc1ccc(NC(=O)CSCC(=O)NC2CCCCC2)cc1`, the Potency was 15.8 µM (active).
Regarding `CN(c1ccc(C(=O)N2CCc3ccccc3C2)cc1)S(C)(=O)=O`, the Potency is 14.1 µM (active).
Turning to `O=C(Nc1ccc2c(c1)CCC2)c1cccc(S(=O)(=O)Nc2ccccc2Cl)c1`, the activity change, negative = inhibition was -11.7% (inactive).
The same measure, in the same setting: then `Cc1ccc(NC(=O)CCC(=O)N/N=C/c2ccco2)c(C)c1`, with -2.23% (inactive); and `COc1cccc(NC(=S)NC(=O)c2c(Cl)c(C)nn2C)c1`, with -18.7% (inactive).
For `CCCc1nc(SCC(=O)Nc2ccc(S(=O)(=O)N(C)C)cc2)c2ccccc2n1`, the activity change, negative = inhibition was -22.1% (inactive).
Still for that read-out and setting: then `O=C(Nc1nc2cc3c(cc2s1)OCCO3)c1cccc(S(=O)(=O)N2CCOCC2)c1`, with -10.8% (inactive).
For `CCCCNC(=O)c1ccccc1NC(=O)c1ccccc1N(C)S(C)(=O)=O`, the Potency was 25.1 µM (active).
The same measure, in the same setting: then `O=C(CSCc1ccc(Cl)cc1)N1CCCCC1`, with 15.8 µM (active).
Regarding `CCC1CCCCN1C(=S)Nc1ccc(C(C)=O)cc1` (stereo not drawn), the activity change, negative = inhibition is -21.2% (inactive).
As for `CCS(=O)(=O)n1nc(-c2ccccc2)nc1SCc1ccccc1`, the Potency was 14.1 µM (active).
Turning to `CC(C)CNC(=S)Nc1ccc(F)cc1`, the activity change, negative = inhibition was -4.13% (inactive).
Still for that read-out and setting: then `CCOc1cc(/C=N/NC(=O)OC)ccc1OCCSc1ccc(Cl)cc1`, with -11.7% (inactive).
On to `COc1ccc(NC(=O)COC(=O)c2ccc(NS(=O)(=O)/C=C/c3ccccc3)cc2)cc1`, for which the activity change, negative = inhibition was -13.7% (inactive).
Same read-out and setting: then `OC[C@H]1O[C@@H](n2cnc3c(N[C@H]4CC5CCC4C5)ncnc32)[C@H](O)[C@@H]1O` (stereo partly drawn), with -25% (inactive); and `O=C(Cn1cnc2c(cnn2-c2ccccc2)c1=O)NCc1ccccc1`, with -9.12% (inactive); and `Cc1[nH]n(-c2cccc(Cl)c2)c(=O)c1/C=N/n1c(C)nc2ccccc2c1=O`, with -20.7% (inactive).
Same read-out and setting: then `CCOc1ccccc1N1CCN(C(=S)Nc2ccc(S(N)(=O)=O)cc2)CC1`, with -4.15% (inactive).
The same measure, in the same setting: then `C/C(=N\NC(=O)c1ccc(NS(=O)(=O)c2cccs2)cc1)c1ccc2ccccc2c1`, with -21.6% (inactive); and `CCCc1cc(=O)[nH]c(SCC(=O)OCc2ccccc2)n1`, with -12.3% (inactive).
With `Cc1ccc(C(=O)CSc2nc3ccccc3c(=O)n2N)o1`, the Potency is 25.1 µM (active).
In the case of `COc1cc(OC)nc(NC(=O)CCl)n1`, the activity change, negative = inhibition was -16.6% (inactive).
Take `CC(=O)N1c2ccccc2N(Cc2ccc([N+](=O)[O-])cc2)C(=O)C1(C)C`: the activity change, negative = inhibition is -6.13% (inactive).
Turning to `COc1cccc(C(=O)Nc2cc3c(cc2Br)OCCCO3)c1`, the activity change, negative = inhibition is -9.03% (inactive).
Consider `COc1ccc(C(=O)ON=C2c3ccccc3-c3ccccc32)cc1OC`, for which the activity change, negative = inhibition is -23.4% (inactive).
On the same count and under the same terms, to `COc1ccccc1N1CCN(C(=O)c2ccc(S(=O)(=O)N3CCCCC3)cc2)CC1` belongs -4.4% (inactive).
On to `Cc1ccc(Nc2nnc(SCC(=O)c3cc4ccccc4o3)s2)cc1C`, for which the activity change, negative = inhibition was -14.9% (inactive).
With `CCOC(=O)c1c(C)[nH]c(=S)c(C#N)c1-c1ccccc1`, the activity change, negative = inhibition was -27.3% (inactive).
The same measure, in the same setting: then `Cc1ccc(C(=O)NC(=S)NCCN2CCOCC2)cc1`, with -5.64% (inactive); and `Cc1cc(=O)oc(C)c1C(=O)N1CCCCC1`, with -2.92% (inactive); and `COC(=O)CCCC1=CC2=CC(=O)C(C)(OC(=O)c3cccs3)C(=O)C2=CN1c1ccc(CO)cc1` (stereo not drawn), with -7.14% (inactive).
Still for that read-out and setting: to `C/C(=C\c1ccccc1)C1NC(=O)c2c(sc3c2CCCC3)N1` (stereo not drawn) belongs -3.55% (inactive).
For the compound `COc1ccc(CCNC(=O)c2ccco2)cc1`, the activity change, negative = inhibition is -3.27% (inactive).
Still for that read-out and setting: then `O=c1[nH]nc(CSCc2ccccc2Cl)[nH]1`, with -4.38% (inactive); and `Cc1ccc(Cn2ccc(NC(=O)c3cc(C(C)C)on3)n2)cc1`, with -19.4% (inactive).
Same read-out and setting: then `O=C(/C=C/c1ccc([N+](=O)[O-])cc1)NCCSCc1ccco1`, with -22.9% (inactive).
`CCC(C)NC(=O)c1ccc(N2CCC3(CC2)OCCO3)c([N+](=O)[O-])c1` (stereo not drawn): the Potency is 39.8 µM (active).
As for `CCOP(=O)(OCC)C(Nc1cccc(C)c1)c1ccc(F)cc1` (stereo not drawn), the activity change, negative = inhibition is -7.61% (inactive).
Still for that read-out and setting: to `COCC(C)NC(=O)c1ccc(Cl)c(Cl)c1` (stereo not drawn) belongs -23% (inactive).
The same measure, in the same setting: then `COc1ccc(OCc2ccc(-c3nc4ccccc4c(=O)n3N)o2)cc1`, with -2.6% (inactive); and `COc1cc(C(=S)N2CCOCC2)cc(OC)c1OC(=O)c1cc([N+](=O)[O-])cc([N+](=O)[O-])c1`, with -12% (inactive).
In the case of `CCOC(=O)c1sc(=S)n(-c2cccc(OC)c2)c1N`, the Potency is 28.2 µM (active).
Consider `COc1ccc(CCN(C(=O)COc2ccccc2)c2nc(-c3ccccc3)cs2)cc1OC`, for which the activity change, negative = inhibition was -5.33% (inactive).
Regarding `NC(=O)Nc1ccccc1C(=O)NCCc1ccccc1`, the activity change, negative = inhibition was -3.92% (inactive).
Take `Cc1ccc(S(=O)(=O)N(C)C)cc1NC(=O)/C=C/c1cccs1`: the activity change, negative = inhibition is -12.9% (inactive).
Same read-out and setting: then `Cc1ccc(S(=O)(=O)N(NC2=NS(=O)(=O)c3ccccc32)C(=O)c2ccccc2)cc1`, with -7.36% (inactive); and `CS(=O)(=O)N(Cc1ccc(Cl)cc1)c1ccc(C(=O)NCCSCc2ccco2)cc1`, with -4.85% (inactive).
Still for that read-out and setting: to `COc1ccc(NC(=S)N2CCCC(CO)C2)c(OC)c1` (stereo not drawn) belongs -2.74% (inactive); to `COc1ccc(-n2c(C)csc2=S)cc1`, -9.23% (inactive).
For `Cc1ccc(Oc2ccc(N)cc2)cc1`, the activity change, negative = inhibition is -24% (inactive).
On the same count and under the same terms, then `COc1ccc(/C=C2\NC(=O)[C@@H]3Cc4ccccc4CN3C2=O)cc1`, with -5.55% (inactive).
Same read-out and setting: to `COc1ccc(NC(=S)NC2CCS(=O)(=O)C2)cc1` (stereo not drawn) belongs -7.38% (inactive); to `COc1ccc(-c2csc(NC(=O)COC(=O)Cc3ccc(Cl)cc3Cl)n2)cc1`, -9.05% (inactive).
`Cc1[nH]n(-c2cccc(Cl)c2)c(=O)c1-c1ccc(Cl)cc1`: the activity change, negative = inhibition is -13% (inactive).
Still for that read-out and setting: to `COC(=O)N1C(/C=C/C=C/c2ccc(OC)cc2)=Cc2ccccc2C1CC(C)=O` (stereo not drawn) belongs -15% (inactive).
On the same count and under the same terms, to `Cc1nc(CC(=O)NNS(=O)(=O)c2ccc(F)c(Cl)c2)cs1` belongs -9.95% (inactive); to `CCn1c(SCC(=O)NCC2CCCO2)nc2cc(S(=O)(=O)N3CCCCC3)ccc21` (stereo not drawn), -12.7% (inactive).
As for `CC(C)(C)c1ccc(C(=O)NCCC(=O)NCc2ccco2)cc1`, the activity change, negative = inhibition is -15.3% (inactive).
In the case of `Cc1ccc(/C=C(\C#N)C(=O)Nc2cccc3ncccc23)o1`, the Potency was 39.8 µM (active).
Turning to `O=C(COC(=O)CCCNC(=O)c1ccc(Cl)cc1)Nc1cc(Cl)ccc1Cl`, the activity change, negative = inhibition was -18.1% (inactive).
On the same count and under the same terms, to `CCNc1nc(NC(C)C)nc(N2CC(=O)N(CC(=O)OCC)C2=N)n1` belongs -1.19% (inactive).
Same read-out and setting: then `Cc1cccc(NC(=O)CN2C(=O)CNC2=O)c1`, with -7.22% (inactive); and `COc1ccccc1NC(=O)CSc1nc2sc(C)c(C)c2c(=O)n1Cc1ccco1`, with -18.7% (inactive); and `CNC(=S)NNC(=O)c1sccc1OCc1ccccc1`, with 1.03% (inactive).
Consider `CCN(CC)S(=O)(=O)c1cccc(-c2n[nH]c(=S)n2/N=C/c2ccc(C(=O)OC)cc2)c1`, for which the Potency was 6.31 µM (active).
As for `CCCCOc1ccc(C(=O)NCC(=O)OCC(=O)N2CCN(S(=O)(=O)c3ccc(C)cc3C)CC2)cc1`, the activity change, negative = inhibition is -0.54% (inactive).
`Cc1cnc(NC(=O)CSc2nnc(C)s2)s1`: the activity change, negative = inhibition was -0.21% (inactive).
Same read-out and setting: to `Clc1ccc(CSc2nnc(/C=C/c3ccccc3)o2)c(Cl)c1` belongs -24.9% (inactive).
`O=C(c1ccc2c(c1)OCO2)N1CCNc2ccccc2C1`: the Potency was 25.1 µM (active).
Consider `O=C(COC(=O)c1c2c(nc3ccccc13)/C(=C\c1cccs1)CCC2)Nc1ccccc1Cl`, for which the activity change, negative = inhibition is -25.4% (inactive).
On the same count and under the same terms, to `Cc1ccc(NC(=O)NC(=O)N(C2CCCCC2)S(=O)(=O)c2ccccc2)cc1` belongs -16% (inactive); to `CCOc1ccc(OCC)c(NC(=O)C2CCN(S(=O)(=O)c3c(C)noc3C)CC2)c1`, -8.5% (inactive).
`COc1ccc(-c2nc(CS(=O)CC(=O)N3CCc4ccccc4C3)c(C)o2)cc1` (stereo not drawn): the activity change, negative = inhibition is -23.2% (inactive).
Take `CCCCN(CC)C(=O)c1ccccc1Oc1ccccc1`: the activity change, negative = inhibition is -9.66% (inactive).
